Assay results as given in PubChem BioAssay (NCATS).
Records with an inconclusive call do not appear. Activity calls are given as the source filed them. Calls come from the whole dose curve; as a rule, active = well fitted curve in the direction sought with a large enough effect; inconclusive = small, poorly fitted or top-dose-only effect, or another doubt; inactive = no such curve, though single readings can be large; an effect the other way counts as inactive or inconclusive.

Key:
[1] = Quantitative High-Throughput drug screen in 47 multiple myeloma cell lines against the NCATS MIPE library collection: FR4_PLB cell viability assay (AID 1918924; note: nearly all actives have a fitted effect of over 35% in size)
How it was run: (§1)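 Steps: seed 500 cells per well; pin-transfer MIPE 4.0 library; incubate 48 h at 37C, 5% CO2, humidified; add CellTiter-Glo, 5 min room temperature; read luminescence.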

[2] = Quantitative High-Throughput drug screen in 47 multiple myeloma cell lines against the NCATS MIPE library collection: EJM_DSMZ cell viability assay (AID 1918926; note: nearly all actives have a fitted effect of over 30% in size)
How it was run: (§2)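 We plated 500 myeloma cells per well, pinned in MIPE 4.0 compounds, and incubated for 48 hours at 37C. ATP was then quantified with CellTiter-Glo, with DMSO and media-only wells defining 100% and 0%.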

[3] = Quantitative High-Throughput drug screen in 47 multiple myeloma cell lines against the NCATS MIPE library collection: AMO1_DSMZ cell viability assay (AID 1918927; note: nearly all actives have a fitted effect of over 30% in size)
How it was run: as §2

[4] = Quantitative High-Throughput drug screen in 47 multiple myeloma cell lines against the NCATS MIPE library collection: ARP1_JJKsccF8 cell viability assay (AID 1918928; note: nearly all actives have a fitted effect of over 40% in size)
How it was run: (§3)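 Each line was plated at 500 cells/well and treated 48 h with library drugs. Viability came from CellTiter-Glo luminescence relative to DMSO and cell-free medium controls.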

[5] = Quantitative High-Throughput drug screen in 47 multiple myeloma cell lines against the NCATS MIPE library collection: Karpas620_DSMZ cell viability assay (AID 1918959); note: nearly all actives have a fitted effect of over 30% in size
How it was run: as §1

[6] = Quantitative High-Throughput drug screen in 47 multiple myeloma cell lines against the NCATS MIPE library collection: KMM1_JCRB cell viability assay (AID 1918960); note: nearly all actives have a fitted effect of over 30% in size
How it was run: as §3

[7] = Quantitative High-Throughput drug screen in 47 multiple myeloma cell lines against the NCATS MIPE library collection: JIM3_ECACC cell viability assay (AID 1918963; note: nearly all actives have a fitted effect of over 35% in size)
How it was run: as §1

[8] = Quantitative High-Throughput drug screen in 47 multiple myeloma cell lines against the NCATS MIPE library collection: JIM1_ECACC cell viability assay (AID 1918964)
How it was run: as §2

[9] = Quantitative High-Throughput drug screen in 47 multiple myeloma cell lines against the NCATS MIPE library collection: H1112_PLB cell viability assay (AID 1918967; note: nearly all actives have a fitted effect of over 30% in size)
How it was run: as §2

[10] = Quantitative High-Throughput drug screen in 47 multiple myeloma cell lines against the NCATS MIPE library collection: KMS27_JCRB cell viability assay (AID 1918970); note: nearly all actives have a fitted effect of over 30% in size
How it was run: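 Luminescent ATP read-out (CellTiter-Glo, 5 min at room temperature) after 48 h compound exposure of 500 KMS27_JCRB cells per well; DMSO wells define full viability and media-only wells zero.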

[11] = Quantitative High-Throughput drug screen in 47 multiple myeloma cell lines against the NCATS MIPE library collection: ARD_JJKsccE7 cell viability assay (AID 1918929)
How it was run: as §2

[12] = Quantitative High-Throughput drug screen in 47 multiple myeloma cell lines against the NCATS MIPE library collection: KHM11_PLB cell viability assay (AID 1918962); note: nearly all actives have a fitted effect of over 35% in size
How it was run: as §1

[13] = Quantitative High-Throughput drug screen in 47 multiple myeloma cell lines against the NCATS MIPE library collection: INA6_PLB cell viability assay (AID 1918965; note: nearly all actives have a fitted effect of over 55% in size)
How it was run: (§4)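 CellTiter-Glo luminescence (ATP) after 48 h compound exposure, 37C/5% CO2; 500 cells/well; MIPE 4.0 approved/investigational drugs pinned in; DMSO = 100%, media only = 0% viability.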

[14] = Quantitative High-Throughput drug screen in 47 multiple myeloma cell lines against the NCATS MIPE library collection: Karpas25_ECACC cell viability assay (AID 1918968; note: nearly all actives have a fitted effect of over 35% in size)
How it was run: as §2

[15] = Quantitative High-Throughput drug screen in 47 multiple myeloma cell lines against the NCATS MIPE library collection: Delta47_JCRB cell viability assay (AID 1918925; note: nearly all actives have a fitted effect of over 45% in size)
How it was run: as §2

[16] = Quantitative High-Throughput drug screen in 47 multiple myeloma cell lines against the NCATS MIPE library collection: JJN3_DSMZ cell viability assay (AID 1918966; note: nearly all actives have a fitted effect of over 50% in size)
How it was run: as §2

[17] = Quantitative High-Throughput drug screen in 47 multiple myeloma cell lines against the NCATS MIPE library collection: Karpas417_ECACC cell viability assay (AID 1918961); conditions: Karpas417 myeloma viability, CellTiter-Glo ATP luminescence, 48 h; viability (% of DMSO): at 45.8 µM (top of the series)
How it was run: as §4

[18] = Quantitative High-Throughput drug screen in 47 multiple myeloma cell lines against the NCATS MIPE library collection: KMS12BM_JCRB cell viability assay (AID 1918971); note: nearly all actives have a fitted effect of over 35% in size
How it was run: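 Viability readout: CellTiter-Glo luminescence following 5 min room-temperature incubation with reagent. Prior exposure: 48 h, 37C, humidified 5% CO2, 500 cells per well.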
Potency is the fitted concentration of half-maximal effect.

| SMILES | Potency [1] | Potency [2] | Potency [3] | Potency [4] | Potency [5] | Potency [6] | Potency [7] | Potency [8] | Potency [9] | Potency [10] | Potency [11] | Potency [12] | Potency [13] | Potency [14] | Potency [15] | Potency [16] | Potency [17] | Potency [18] |
| --- | --- | --- | --- | --- | --- | --- | --- | --- | --- | --- | --- | --- | --- | --- | --- | --- | --- | --- |
| COC(=O)[C@@H](N)CCCN=C(N)N[N+](=O)[O-] | inactive | inactive | inactive | inactive | inactive | inactive | inactive | inactive | inactive | inactive |  |  |  |  |  |  |  |  |
| Oc1ccc2c3c1O[C@H]1c4[nH]c5c(c4C[C@@]4(O)[C@@H](C2)N(CC2CC2)CC[C@]314)C[C@@]1(O)[C@H]2Cc3ccc(O)c4c3[C@@]1(CCN2CC1CC1)[C@H]5O4 | inactive | inactive | inactive | inactive | inactive |  | inactive | inactive | inactive | inactive | inactive | inactive | inactive | inactive |  |  |  |  |
| c1ccc(CCCN2CCN(CCOC(c3ccccc3)c3ccccc3)CC2)cc1 | 23500 nM (active) |  |  |  | inactive | inactive | 20900 nM (active) |  | 26400 nM (active) | inactive |  | 16600 nM (active) | 20900 nM (active) |  | 16600 nM (active) | 20900 nM (active) |  |  |
| CC1=C(O)C(=O)C=C2C1=CC=C1[C@@]2(C)CC[C@@]2(C)[C@@H]3C[C@](C)(C(=O)O)CC[C@]3(C)CC[C@]12C | 743 nM (active) |  | 526 nM (active) | 743 nM (active) | 1050 nM (active) | 833 nM (active) | 662 nM (active) | 743 nM (active) | 1320 nM (active) | 1870 nM (active) | 1050 nM (active) | 743 nM (active) | 743 nM (active) | 833 nM (active) | 833 nM (active) | 743 nM (active) | 743 nM (active) | 526 nM (active) |
| CC(C)(C)c1cc(C=C(C#N)C#N)cc(Br)c1O | 26400 nM (active) |  | 26400 nM (active) | 26400 nM (active) |  | 18700 nM (active) | 16600 nM (active) |  | 16600 nM (active) |  |  | 14800 nM (active) | 4180 nM (active) |  | 16600 nM (active) | 23500 nM (active) |  | 16600 nM (active) |
| CCCN1CCO[C@@H]2c3cc(O)ccc3OC[C@@H]21 | inactive | inactive |  | inactive | inactive | inactive | inactive |  | inactive | inactive | inactive |  |  | inactive |  |  |  | 14800 nM (active) |
| CO[C@H]1CCC(O[C@H]2C[C@H]([C@]3(C)CC[C@]4(C[C@H](O)[C@@H](C)[C@@H]([C@@H](C)C=C(C)C(=O)[C@H](C)C[C@H](C)C(=O)O)O4)O3)O[C@]3(O[C@@H]([C@H]4O[C@@](O)(CO)[C@H](C)C[C@H]4C)C[C@H]3C)[C@H]2C)O[C@H]1C (some centres not stated) | 3720 nM (active) | 3320 nM (active) |  | 1180 nM (active) | 264 nM (active) | 187 nM (active) | 526 nM (active) |  | 662 nM (active) |  |  |  | 526 nM (active) | 1480 nM (active) |  | 526 nM (active) |  | 83.3 nM (active) |
| CCCCCC[C@H]1C(=O)O[C@H](C)[C@H](NC(=O)c2cccc(NC=O)c2O)C(=O)O[C@@H](C)[C@@H]1OC(=O)CC(C)C | 66.2 nM (active) |  | 235 nM (active) | 41.8 nM (active) | 935 nM (active) | 418 nM (active) | 46.9 nM (active) | 372 nM (active) | 132 nM (active) | 235 nM (active) |  | 105 nM (active) | 83.3 nM (active) | 166 nM (active) | 52.6 nM (active) | 296 nM (active) | 332 nM (active) | 6620 nM (active) |
| O=C(Nc1ccncc1)C(=O)c1cn(Cc2ccc(Cl)cc2)c2ccccc12 | 16.6 nM (active) |  | 16.6 nM (active) | 74.3 nM (active) |  | 18.7 nM (active) | 14.8 nM (active) | 16.6 nM (active) |  | 20.9 nM (active) |  |  | 13.2 nM (active) | 46.9 nM (active) | 16.6 nM (active) |  |  | 148 nM (active) |
| C[C@]12COC(=O)C[C@@H]1CC[C@@H]1[C@H]2CC[C@@]2(C)[C@H]1CC[C@]2(C)O | inactive | inactive |  |  | inactive | inactive | inactive | inactive | inactive |  |  |  |  |  | inactive | inactive |  | 1180 nM (active) |
| COCC1(CO)C(=O)C2CCN1CC2 (configuration not stated) | 16600 nM (active) | 20900 nM (active) |  | 1480 nM (active) | 23500 nM (active) | 20900 nM (active) | 18700 nM (active) | 6620 nM (active) | 20900 nM (active) | 4180 nM (active) |  | 7430 nM (active) | 2960 nM (active) | 3720 nM (active) |  | 590 nM (active) | 3720 nM (active) | 7430 nM (active) |
| COC1=CC(C)=C[C@@H](C)[C@@H](O)[C@@H](C)CC(C)=CC=C[C@H](OC)[C@H]([C@@H](C)[C@@H](O)[C@H](C)[C@@]2(O)C[C@@H](O)[C@H](C)[C@@H](C(C)C)O2)OC1=O | 4.2 nM (active) |  | 1 nM (active) |  | 14800 nM (active) | 9.3 nM (active) | 5.3 nM (active) | 1 nM (active) | 1660 nM (active) |  |  | 1 nM (active) |  |  | 18.7 nM (active) |  |  |  |
| c1ccc2c(CN3CCNCC3)cccc2c1 | inactive |  | inactive | inactive | inactive | inactive | inactive | inactive | inactive | inactive | inactive | inactive | inactive |  | inactive |  |  |  |
